Screening data from PubChem.
aSyn rescue – alpha-synuclein toxicity inhibition in yeast | Yeast expressing alpha-synuclein, growth rescue, BacTiter-Glo, 24 h | Potency, µM (highest dose often 46.1 µM), actives largely listed as activators | 370,000 compounds, 0.14% hits; also: nearly all actives have a fitted effect of over 65% in size
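Rescue of yeast growth: cells expressing toxic alpha-synuclein, induced in galactose at OD600 0.02, incubated with compound 24 h at 30 C. ATP luminescence quantified growth; inhibitors of toxicity appear as activators.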
FUS yeast rescue – FUS proteinopathy suppression in yeast. S. cerevisiae FUS-expressing, growth rescue, OD600, 24 h. Potency, µM (doses to about 76.6 µM), usual class: activators. 390,000 compounds, 0.24% hits. AID 1347120; also: nearly all actives have a fitted effect of over 55% in size
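Yeast FUS proteinopathy model; galactose-induced FUS (2%), starting OD 0.005. Cpds in dilution series, 24hr, 30C, 99% humidity. Abs 600 nm growth. Pos ctrl CP55940 (top 92uM final); neg ctrl DMSO.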
Abeta rescue – A-beta toxicity reversal in yeast; yeast expressing A-beta42, growth rescue, OD600, 48 h; response scale: 0% DMSO, 100% iron-clioquinol control; Potency, µM (titrated, usually from 46.1 µM), most hits filed as activators; 410,000 compounds, 0.063% hits; also: nearly all actives have a fitted effect of over 55% in size
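Yeast growth medium received pinned compounds, then yeast cells expressing toxic A-beta were added; plates incubated at 30 C for 48 hr. Growth read as absorbance at 600 nm, normalized to DMSO and equimolar FeCl3 plus clioquinol controls.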
TDP-43 yeast inh – rescues yeast growth from TDP-43 toxicity. Potency, µM (series often up to 46.1 µM), most hits filed as activators. AID 652104. TDP-43 expressing yeast growth rescue, BacTiter-Glo, 24 h. 410,000 compounds, 1.8% hits; also: nearly all actives have a fitted effect of over 50% in size
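Galactose-induced TDP-43 yeast, OD600=0.02, compound pinned; 24 hr, 30 deg C; BacTiter-Glo luminescence for growth. Inhibitors of TDP-43 toxicity read as activators.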
Mito fusion act – mitochondrial division inhibition or fusion activation. 320,000 compounds, 0.23% hits. AID 485298. Potency, µM (top dose mostly 46.1 µM), hits mostly activators. S. cerevisiae fusion-defective mutant growth rescue, CellTiterGlo 48 h; also: nearly all actives have a fitted effect of over 45% in size
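Luminescent cell viability in 1536-well qHTS format served as the measure of rescued growth in ts fusion-mutant S. cerevisiae cultured on non-fermentable YPEG for 48 hours at 37C.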
Hits are given with their value; ! = not active in a repeat; [ ] = remark or other dose. Sampled rows, rich in hits. Any-hit rate of the full collection: about 2.2%. Calls follow the shape of the dose curve; as a rule, active = well fitted curve in the direction sought with a large enough effect; inconclusive = small, poorly fitted or top-dose-only effect, or another doubt; inactive = no such curve, though single readings can be large; an effect the other way counts as inactive or inconclusive.

For COc1cccc(-c2cc(C(=O)NCc3ccccc3)[nH]n2)c1 the results were FUS yeast rescue inactive, Abeta rescue inactive and TDP-43 yeast inh inconclusive.
C=CCc1cccc(Cl)c1OCCCNC1CCCC1 was read as aSyn rescue inactive, FUS yeast rescue inactive, Abeta rescue inactive, TDP-43 yeast inh inactive and Mito fusion act inactive.
`CC(=O)Nc1cccc(-c2nc3ccc(NC(C)=O)cc3s2)c1` gave aSyn rescue inactive, FUS yeast rescue inactive, Abeta rescue inactive, TDP-43 yeast inh inactive and Mito fusion act inactive.
`O=C(CCn1ccc2ccccc21)NC1CCCc2ccccc21` (stereo not given) gave aSyn rescue inactive, FUS yeast rescue inactive, Abeta rescue inactive[9.22 µM], TDP-43 yeast inh 18µM and Mito fusion act inactive.
`CN1CCC2(CC1)N=C(c1ccc(F)cc1)C(=S)N2C(=O)c1ccc(C(C)(C)C)cc1` gave aSyn rescue inactive, FUS yeast rescue inactive, Abeta rescue inactive, TDP-43 yeast inh 20µM and Mito fusion act inactive.
`O=C(c1ccc(F)cc1)N1CCOC(c2nc(-c3ccc(F)cc3)no2)C1` (stereo not given) gave aSyn rescue inactive, FUS yeast rescue inactive, Abeta rescue inactive, TDP-43 yeast inh inconclusive and Mito fusion act inactive.
Screening Cc1ccc(-n2ncc3c(NCCc4ccccc4)ncnc32)cc1C returned FUS yeast rescue inactive, Abeta rescue inactive and TDP-43 yeast inh inconclusive.
`O=S(=O)(Nc1cc(Br)cc2cccnc12)c1cccc2ccccc12` gave aSyn rescue 25µM.
`CCNC(=S)N1CCN(c2nc(CC)nc3sc4c(c23)CCCC4)CC1` gave aSyn rescue inactive, FUS yeast rescue inactive, Abeta rescue inactive, TDP-43 yeast inh inactive and Mito fusion act inactive.
For COc1ccc(C#Cc2ccc3c(c2)O[C@H](CN(C)S(=O)(=O)c2ccccc2F)[C@H](C)CN([C@H](C)CO)S3(=O)=O)cc1 the results were aSyn rescue inactive, FUS yeast rescue 28µM, Abeta rescue inactive and TDP-43 yeast inh inactive.
COc1ccc(OC)c(CNc2ccc([N+](=O)[O-])cc2C)c1 was read as aSyn rescue inactive, FUS yeast rescue inactive, Abeta rescue inactive, TDP-43 yeast inh inconclusive and Mito fusion act inactive.
For CCCn1c(N2CCC(Cc3ccccc3)CC2)nc2c1c(=O)[nH]c(=O)n2C the results were aSyn rescue inactive, FUS yeast rescue inactive, Abeta rescue inactive, TDP-43 yeast inh 22µM and Mito fusion act inconclusive.
`O=C(c1ccc(C#Cc2ccccc2)cc1)N1CCC(O)CC1` gave FUS yeast rescue inactive.
For Cc1ccc(N(O)C(=O)NCCCCNC(=O)N(O)c2ccc(C)cc2)cc1 the results were aSyn rescue inactive, FUS yeast rescue inactive, Abeta rescue inactive, TDP-43 yeast inh inactive and Mito fusion act inactive.
Clc1ccc(-c2csc3ncnc(Cl)c23)cc1 was read as aSyn rescue inactive, FUS yeast rescue inactive, Abeta rescue inactive, TDP-43 yeast inh inactive and Mito fusion act inactive.
`COC(=O)C1=C(C(=O)OC)[C@]2([C@H]3CC=CCN[C@@H](Cc4ccccc4)C(=O)N3Cc3ccccc3)C=C[C@H]1O2` gave aSyn rescue inactive, FUS yeast rescue 22µM, Abeta rescue inactive and TDP-43 yeast inh inactive.
Screening CC(C)C[C@H]1COc2cccc(N3CCCC3)c2S(=O)(=O)N1C returned FUS yeast rescue inactive.
Screening Oc1ccccc1-c1cc(-c2ccco2)[nH]n1 returned aSyn rescue inactive, FUS yeast rescue inactive, Abeta rescue inactive, TDP-43 yeast inh inactive and Mito fusion act inactive.
`O=C(NCCc1ccc(Cl)cc1)c1ccc(CSCc2cccc(Cl)c2)o1` gave FUS yeast rescue inactive, Abeta rescue inactive and TDP-43 yeast inh 20µM.
For O=C(NCCCOc1ccc([N+](=O)[O-])cc1Cl)OCc1ccccc1 the results were aSyn rescue inconclusive, Abeta rescue inactive and TDP-43 yeast inh 16µM.
CN(CCO)c1nc(-c2cccs2)nc2ccccc12 was read as aSyn rescue inactive.
`Cc1nnc(N2C(=O)C(O)=C(C(=O)c3ccco3)C2c2ccc(C(C)C)cc2)s1` (stereo not given) gave aSyn rescue inactive, FUS yeast rescue 7.1µM, Abeta rescue inactive, TDP-43 yeast inh inactive and Mito fusion act inactive.
Screening CCc1ccc(-c2nnn(CCC(=O)OC)n2)cc1 returned aSyn rescue inactive, FUS yeast rescue inactive, Abeta rescue inactive, TDP-43 yeast inh 16µM and Mito fusion act inactive.
Screening CCOC(=O)N/N=C/c1ccc(OCCSc2ccc(Cl)cc2)c(OCC)c1 returned aSyn rescue inactive, Abeta rescue inactive, TDP-43 yeast inh inactive and Mito fusion act 35.5µM.
Screening Cc1cc(C)c2c(-n3cccc3)nn(CC#N)c2n1 returned aSyn rescue inactive, FUS yeast rescue inactive, Abeta rescue inactive, TDP-43 yeast inh 13µM and Mito fusion act inactive.
Screening C[C@]12CC[C@@H]3c4ccc(O)cc4CC[C@H]3[C@@H]1CC[C@@H]2O returned aSyn rescue inactive, FUS yeast rescue inactive, Abeta rescue inactive, TDP-43 yeast inh inconclusive and Mito fusion act 23µM!.
Screening CC(C)c1c(C(=O)N/N=C/c2cccc(OCc3ccccc3)c2)nnn1-c1nonc1N returned aSyn rescue inactive, FUS yeast rescue inactive, Abeta rescue inactive, TDP-43 yeast inh inactive and Mito fusion act inactive.
CCSc1nnc(NC(=O)C2Cc3ccccc3CN2S(=O)(=O)CC)s1 (stereo not given) was read as aSyn rescue inactive, FUS yeast rescue 3.5µM, Abeta rescue inactive, TDP-43 yeast inh inactive and Mito fusion act inactive.
Screening O=C1CN(C(=O)c2ccccc2)C(c2ccc(F)cc2)c2cc(Br)ccc2N1 (stereo not given) returned aSyn rescue inactive, FUS yeast rescue inactive, Abeta rescue inactive, TDP-43 yeast inh inactive and Mito fusion act inactive.
For CSc1ccc(CN2CCC(C)(Oc3cnc(Cl)c4ccccc34)C2)cc1 (stereo not given) the results were aSyn rescue inactive, FUS yeast rescue inactive, Abeta rescue inactive and TDP-43 yeast inh inconclusive.
O=C(COc1cccnc1[N+](=O)[O-])Nc1ccccc1Sc1ccccc1 was read as aSyn rescue inactive, Abeta rescue inactive, TDP-43 yeast inh 14.1µM and Mito fusion act inactive.
For COc1ccc(S(=O)(=O)Nc2noc3ccccc23)cc1OC the results were aSyn rescue inactive, FUS yeast rescue inactive, Abeta rescue inactive, TDP-43 yeast inh inconclusive and Mito fusion act inactive.
Screening CCCOC(=O)c1cccc(Nc2nc(-c3cccnc3)nc3ccccc23)c1 returned aSyn rescue inactive, FUS yeast rescue inactive, Abeta rescue inactive, TDP-43 yeast inh 22µM and Mito fusion act inactive.
`N#Cc1c(-c2ccccc2)nc2n(c1=O)CCS2` gave aSyn rescue inactive, FUS yeast rescue inactive, Abeta rescue inactive, TDP-43 yeast inh 35.5µM and Mito fusion act inactive.
COc1ccc(C(=O)CN2C(=O)NC3(CCCCCC3)C2=O)cc1 was read as aSyn rescue inactive, FUS yeast rescue inactive, Abeta rescue inactive and TDP-43 yeast inh inactive.
